Measured values reported in PubChem BioAssay AID371 (SRMLSC, 2006).
Screen size: about 3,300 compounds; about 280 (8.5%) were called active. This excerpt belongs to a sample that is enriched for actives. Values without a mark were called inactive.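 The calls were made as follows: active = mean growth inhibition over the two runs of 50% or more; inactive = mean growth inhibition under 50%.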

assay: A549 NSCLC cell proliferation inhibitors – ATP luminescence, human non-small cell lung line, primary screen (AID 371); details: at 10 µM, hits give high values;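 also: compound exposure lasted 72 h before the ATP read; 0% = untreated cell signal and 100% = no luminescence left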

Structure (SMILES) | growth inhibition
O=c1[nH]c(=O)n(Cc2ccccc2)c(O)c1C=NCCN1CCOCC1 | -6.38%
CC(C)[C@H]1C(=O)N2CCC[C@H]2[C@]2(O)O[C@](NC(=O)[C@@H]3C=C4c5cccc6[nH]cc(c56)C[C@H]4N(C)C3)(C(C)C)C(=O)N12 | 37.3%
O=c1[nH]c(=O)n(CCc2ccccc2)c(O)c1C=NCCCn1ccnc1 | -3.73%
CCCC12CN3CN(C1)CC(CCC)(C3)C2O (stereo not given) | -0.83%
CCCCCCn1c(O)c(C=NCCCn2ccnc2)c(=O)[nH]c1=O | 7.84%
CC(C)OC(=O)c1c(N)n(Cc2ccco2)c2nc3ccccc3nc12 | 18.6%
CCc1nc(N2CCNCC2)c(C#N)c2c1CSC(C)(C)C2 | 49.5%
CN1C[C@H](CNC(=O)OCc2ccccc2)C[C@@H]2c3cccc4c3c(cn4C)C[C@H]21 | 94.7% (active)
O=c1[nH]c(=O)n(-c2cccc3ccccc23)c(O)c1C=NCCCn1ccnc1 | -5.79%
Cc1c(N=Cc2c(O)n(CCc3ccc(F)cc3)c(=O)[nH]c2=O)c(=O)n(-c2ccccc2)n1C | 12.3%
COc1ccc(Cn2c(O)c(C=NCCCn3ccnc3)c(=O)[nH]c2=O)cc1 | -7.41%
O=C(CCCN1CCC2(CC1)C(=O)NCN2c1ccccc1)c1ccc(F)cc1 | 54.1% (active)
Cn1c(O)c(C(=O)c2ccccc2Cl)c(=O)n(C)c1=O | 2.11%
CCCCNC(=O)Nc1ccc(C(O)(C(=O)OC)C(F)(F)F)cc1 (stereo not given) | -4.53%
CC(C)[C@@]1(NC(=O)[C@@H]2C=C3c4cccc5[nH]cc(c45)C[C@H]3N(C)C2)O[C@@]2(O)[C@@H]3CCCN3C(=O)[C@H](Cc3ccccc3)N2C1=O | 35.2%
O=C1c2ccccc2C(=O)N1Cc1nc2ccccc2c(=O)n1-c1cccnc1 | -0.22%
CC(C)(C)OC(=O)c1c(N)n(Cc2ccco2)c2nc3ccccc3nc12 | 56.9% (active)
CC(=O)OC1(c2ccc(C)cc2)CN2CCC1c1ccccc12 (stereo not given) | 6.24%
CCCN(CC#CCO)CCC | 0.1%
COCCOC(=O)c1c(N)n(Cc2ccco2)c2nc3ccccc3nc12 | 12.9%
